For part of these data: Measured potencies and affinities stand elsewhere. The source made the active and inactive calls.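 Rule for the calls, unless noted: active = fitted half-maximal concentration within the tested dose range, moderate curve steepness, a statistically real signal drop, and little compound fluorescence or tag-binding interference; inactive = the rest.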

Test [1] deals with Cell division control protein 42 homolog (Homo sapiens) (UniProt P60953). Briefly: inhibition of fluorescent GTP binding to constitutively active Cdc42 – biochemical, multiplex bead flow cytometry, Bodipy-FL-GTP, dose response (AID 1333). A general note: In flow cytometry, cells or beads pass a laser one at a time.
Sequence of Cell division control protein 42 homolog (Homo sapiens) (P60953 whole entry, looked up): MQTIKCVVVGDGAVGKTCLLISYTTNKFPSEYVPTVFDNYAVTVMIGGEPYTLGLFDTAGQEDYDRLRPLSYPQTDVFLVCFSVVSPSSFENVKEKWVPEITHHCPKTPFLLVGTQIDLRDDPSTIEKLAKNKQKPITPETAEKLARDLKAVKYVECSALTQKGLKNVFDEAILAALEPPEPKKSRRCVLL
Test [2] has the same target. Briefly: inhibition of fluorescent GTP binding to wildtype Cdc42 – biochemical, multiplex bead flow cytometry, Bodipy-FL-GTP, dose response (AID 1334;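 active = fitted half-maximal concentration within the tested range, moderate curve steepness, significant signal drop, and little compound fluorescence or bead-linkage interference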). The note with it: bead-based flow cytometry, Bodipy-FL-GTP binding to GST-Cdc42; at 100 µM (top of the series) unless noted.
The target of test [3] is GTPase HRas (Homo sapiens) (UniProt P01112). The test can be described thus: Ras wt fluorescent GTP loading blockade – biochemical, wildtype, multiplex bead flow cytometry, dose response (AID 1335;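 active = fitted half-maximal concentration within 10 nM to 100 µM, steepness 0.5 to 2, significant signal drop, low assay interference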). To be noted: bead-based flow cytometry, Bodipy-GTP binding to GST-Ras; at 100 µM (top of the series) unless noted.
Sequence of GTPase HRas (Homo sapiens) (P01112 whole entry, looked up): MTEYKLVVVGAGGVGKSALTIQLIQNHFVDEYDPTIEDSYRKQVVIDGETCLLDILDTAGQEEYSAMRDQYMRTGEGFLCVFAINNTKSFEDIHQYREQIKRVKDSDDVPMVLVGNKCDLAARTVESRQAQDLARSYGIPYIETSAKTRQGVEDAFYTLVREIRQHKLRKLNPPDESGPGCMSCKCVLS
In test [4] the test system is Ras-related protein Rab-7a (dog), GTP binding. The test can be described thus: blockers of fluorescent GTP binding to Rab7 – biochemical, wildtype, multiplex bead flow cytometry, dose response (AID 1336; call rule not given here).
The target of test [5] is Ras-related C3 botulinum toxin substrate 1 (Homo sapiens) (UniProt P63000). The test can be described thus: inhibition of wildtype Rac1 nucleotide loading – biochemical, multiplex bead flow cytometry, dose response (AID 1340;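 active = dose curve with midpoint inside tested range, moderate steepness, plateau gap beyond fit error, low compound glow and bead-link interference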). To be noted: GST-Rac1 beads, Bodipy-FL-GTP binding; at 100 µM (top of the series) unless noted.
For test [6], the target named is GTPase HRas (Homo sapiens) (UniProt P01112). Briefly: blockade of GTP loading onto mutant Ras – biochemical, activated mutant, multiplex bead flow cytometry, dose response (AID 1341;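 active = dose-response curve with midpoint inside the tested range, moderate steepness, significant amplitude and little compound fluorescence or bead-attachment interference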;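 note: GST-tagged constitutively activated Ras mutant immobilized on beads and multiplexed with other GTPases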).

For the compound `COc1ccc(S(=O)(=O)N2CCOCC2)cc1NC(=O)COc1cccnc1[N+](=O)[O-]`, the compound was classed as inactive in test [1], in test [4] and in test [6]. Moreover, the fluorescence, percent of control (lower = inhibition) in test [2] came to 36.2%. In test [3], this compound registered a GTP binding, percent of control of 78.7%. In test [5], this compound displayed a GTP binding signal, raw median fluorescence (lower = inhibition) (MCF (arbitrary fluorescence units)) of 190.

For the compound `CCCCOC(=O)c1cccnc1SCCc1ccccc1`, the compound was called inactive in test [1], in test [4] and in test [6]. The fluorescence, percent of control (lower = inhibition) in test [2] turned out to be 48.2%. The same compound displayed a GTP binding, percent of control in test [3] of 125%. This compound had a GTP binding signal, raw median fluorescence (lower = inhibition) (MCF (arbitrary fluorescence units)) in test [5] of 69.8.

Take `Cc1cc2nc3c(=O)[nH]c(=O)[nH]c3nc2c([N+](=O)[O-])c1N`: the compound was called inactive in test [1], in test [4] and in test [6]. In addition, in test [2], the fluorescence, percent of control (lower = inhibition) amounted to 35%. In test [3], this compound came in with a GTP binding, percent of control of 75.6%. For the same compound, the GTP binding signal, raw median fluorescence (lower = inhibition) (MCF (arbitrary fluorescence units)) in test [5] stood at 192.

For `O=C(O)c1cc2ccccc2nc1OCCc1ccccc1`, the compound was called inactive in test [1], in test [4] and in test [6]. Also, the fluorescence, percent of control (lower = inhibition) in test [2] turned out to be 55.8%. For the same compound, in test [3], the GTP binding, percent of control amounted to 222%. The GTP binding signal, raw median fluorescence (lower = inhibition) (MCF (arbitrary fluorescence units)) in test [5] stood at 50.3.

`COc1cc(NC(=O)c2cccs2)c(OC)cc1NC(=O)CCC(=O)Nc1ccc2ncccc2c1`: the call in test [1], in test [4] and in test [6] was inactive. Moreover, in test [2], the fluorescence, percent of control (lower = inhibition) came out at 30.9%. The GTP binding, percent of control in test [3] was found to be 69.1%. The compound further registered a GTP binding signal, raw median fluorescence (lower = inhibition) (MCF (arbitrary fluorescence units)) in test [5] of 196.

With `COc1cc2c3nnc(-c4ccc(F)cc4)c-3cn(Cc3cccc(F)c3)c2cc1OC`, the compound was classed as inactive in test [1], in test [4] and in test [6]. Moreover, in test [2], the fluorescence, percent of control (lower = inhibition) is 38.2%. In test [3], the GTP binding, percent of control came to 86.4%. In test [5], this compound had a GTP binding signal, raw median fluorescence (lower = inhibition) (MCF (arbitrary fluorescence units)) of 293.

Turning to `COc1cc2ccccc2cc1C(=O)NC(=S)Nc1cccc(C(=O)O)c1`, the compound was called inactive in test [1], in test [4] and in test [6]. In test [2], the fluorescence, percent of control (lower = inhibition) came out at 33.8%. The same compound returned a GTP binding, percent of control in test [3] of 83.3%. In test [5], this compound displayed a GTP binding signal, raw median fluorescence (lower = inhibition) (MCF (arbitrary fluorescence units)) of 174.

For `CC1(C)CC2CC(C)(CN2C(=O)c2cccs2)C1` (stereo not given), the compound was called inactive in test [1], in test [4] and in test [6]. The fluorescence, percent of control (lower = inhibition) in test [2] was 43.3%. Also, the GTP binding, percent of control in test [3] came out at 59.5%. This compound registered a GTP binding signal, raw median fluorescence (lower = inhibition) (MCF (arbitrary fluorescence units)) in test [5] of 184.

In the case of `O=C(C#Cc1cccc(O)c1)c1ccc([N+](=O)[O-])cc1`, the result in test [1], in test [4] and in test [6] was inactive. In test [2], the fluorescence, percent of control (lower = inhibition) is 71.6%. Also, the GTP binding, percent of control in test [3] turned out to be 196%. The GTP binding signal, raw median fluorescence (lower = inhibition) (MCF (arbitrary fluorescence units)) in test [5] worked out at 138.

In the case of `Cc1cc(C(=O)CN2C(=O)C(=O)N(Cc3ccccc3)C2=O)c(C)n1-c1ccccc1F`, the compound was classed as inactive in test [1], in test [4] and in test [6]. Moreover, the fluorescence, percent of control (lower = inhibition) in test [2] was 34.9%. This compound also returned a GTP binding, percent of control in test [3] of 81.4%. In test [5], the GTP binding signal, raw median fluorescence (lower = inhibition) (MCF (arbitrary fluorescence units)) turned out to be 260.

As to `Cc1nc2cc(C(=O)NCc3ccc4c(c3)OCO4)ccc2n1-c1ccc(Br)cc1`, the outcome in test [1], in test [4] and in test [6] was inactive. Moreover, the fluorescence, percent of control (lower = inhibition) in test [2] stood at 42.6%. The compound also showed a GTP binding, percent of control in test [3] of 62.2%. The GTP binding signal, raw median fluorescence (lower = inhibition) (MCF (arbitrary fluorescence units)) in test [5] was determined as 172.

For `CCC(Oc1ccc2ccccc2c1)C(=O)O` (stereo not given), the compound was called inactive in test [1], in test [4] and in test [6]. For the same compound, the fluorescence, percent of control (lower = inhibition) in test [2] was 123%. Also, the GTP binding, percent of control in test [3] was determined as 156%. Besides, the GTP binding signal, raw median fluorescence (lower = inhibition) (MCF (arbitrary fluorescence units)) in test [5] worked out at 190.

As for `COc1ccc(C(=O)N[C@H](C(=O)OCc2cc(=O)oc3cc(C)ccc23)C(C)C)cc1`, the compound was called inactive in test [1], in test [4] and in test [6]. The fluorescence, percent of control (lower = inhibition) in test [2] was determined as 50.4%. Further, the GTP binding, percent of control in test [3] turned out to be 63.8%. For the same compound, the GTP binding signal, raw median fluorescence (lower = inhibition) (MCF (arbitrary fluorescence units)) in test [5] was 202.

In the case of `FC(F)(F)c1cccc(NC(=S)NNC(=S)NCc2ccccc2)c1`, the outcome in test [1], in test [4] and in test [6] was inactive. The fluorescence, percent of control (lower = inhibition) in test [2] was 30.7%. In test [3], this compound showed a GTP binding, percent of control of 81.8%. Further, in test [5], the GTP binding signal, raw median fluorescence (lower = inhibition) (MCF (arbitrary fluorescence units)) was 222.

As for `Cc1cc(/C=c2\sc3nc4ccccc4n3c2=O)c(C)n1-c1ccc(C(=O)O)cc1`, the result in test [1], in test [4] and in test [6] was inactive. The fluorescence, percent of control (lower = inhibition) in test [2] came to 18.4%. Further, the GTP binding, percent of control in test [3] amounted to 70.1%. In test [5], the GTP binding signal, raw median fluorescence (lower = inhibition) (MCF (arbitrary fluorescence units)) turned out to be 204.
